Measurements as given in PubChem BioAssay (NCATS).
A number with no mark means an inactive call. Results filed as inconclusive are left out. Activity calls are given as the source filed them. Unless noted, calls come from the whole dose curve; as a rule, active = well fitted curve in either direction with a large enough effect (not every such curve was filed as active); inconclusive = small, poorly fitted or top-dose-only effect, or another doubt; inactive = flat fitted curve, though single readings scatter.

How the values were obtained:
[1] = AP1 Signaling Pathway (AID 357); details: ME-180 AP-1-bla reporter, EGF-induced, beta-lactamase ratio, 5 h; at 17.2 µM (top of the series) unless noted;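 note: ME-180 reporter cells stimulated with EGF at its EC50 level; % is set by controls: 0 for no effect and ±100 for the full control effect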
How it was run: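 Read-out was the 460nm/530nm emission ratio (excitation 405nm) after CCF4 loading for 2.5 hours at room temperature. Cells carried an AP-1-driven beta-lactamase reporter, were stimulated with EC50 EGF plus compound for 5 hours, and AC50 values came from titrations.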

[2] = NFAT Signaling Pathway (AID 444); details: Jurkat NFAT-bla M1, carbachol, beta-lactamase ratio, 5 h; at 17.2 µM (top of the series) unless noted;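 note: carbachol stimulus at about its EC50 of 1 µM final; % is set by controls: 0 for no effect and ±100 for the full control effect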
How it was run: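 Read-out: CCF4 FRET ratio (460 nm/530 nm) after 1 h RT dye loading, used for %activity and AC50 from titration series. Cells: Jurkat NFAT-β-lactamase/M1 line, treated with compound plus 1 uM carbachol for 5 h, 37 °C.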

[3] = Stat Signaling Pathway (AID 446); details: ME-180 (cervical carcinoma) SIE beta-lactamase reporter, IL-6 stimulated, 5 h; at 17.2 µM (top of the series) unless noted;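 note: ME-180 cervical cancer cells given 40 pM IL-6 alongside compound; SIE-controlled beta-lactamase reporter measured as 460/530 nm FRET emission ratio; % is set by controls: 0 for no effect and ±100 for the full control effect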
How it was run: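 Overnight-plated ME-180 cells bearing a STAT Inducible Element beta-lactamase reporter; 5 h co-exposure to compound and 40 pM IL-6; values normalized to 300 pM IL-6 and 125 nM JAK inhibitor controls.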

[4] = target: Glucocorticoid receptor (Homo sapiens) (UniProt P04150); experiment: GR-GFP Redistribution (AID 450;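 active = compounds whose dose series gives a full or clear partial fitted curve of increased nuclear translocation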; note: potency is the fitted concentration of half-maximal effect)
Glucocorticoid receptor (Homo sapiens), sequence (P04150 whole entry, looked up): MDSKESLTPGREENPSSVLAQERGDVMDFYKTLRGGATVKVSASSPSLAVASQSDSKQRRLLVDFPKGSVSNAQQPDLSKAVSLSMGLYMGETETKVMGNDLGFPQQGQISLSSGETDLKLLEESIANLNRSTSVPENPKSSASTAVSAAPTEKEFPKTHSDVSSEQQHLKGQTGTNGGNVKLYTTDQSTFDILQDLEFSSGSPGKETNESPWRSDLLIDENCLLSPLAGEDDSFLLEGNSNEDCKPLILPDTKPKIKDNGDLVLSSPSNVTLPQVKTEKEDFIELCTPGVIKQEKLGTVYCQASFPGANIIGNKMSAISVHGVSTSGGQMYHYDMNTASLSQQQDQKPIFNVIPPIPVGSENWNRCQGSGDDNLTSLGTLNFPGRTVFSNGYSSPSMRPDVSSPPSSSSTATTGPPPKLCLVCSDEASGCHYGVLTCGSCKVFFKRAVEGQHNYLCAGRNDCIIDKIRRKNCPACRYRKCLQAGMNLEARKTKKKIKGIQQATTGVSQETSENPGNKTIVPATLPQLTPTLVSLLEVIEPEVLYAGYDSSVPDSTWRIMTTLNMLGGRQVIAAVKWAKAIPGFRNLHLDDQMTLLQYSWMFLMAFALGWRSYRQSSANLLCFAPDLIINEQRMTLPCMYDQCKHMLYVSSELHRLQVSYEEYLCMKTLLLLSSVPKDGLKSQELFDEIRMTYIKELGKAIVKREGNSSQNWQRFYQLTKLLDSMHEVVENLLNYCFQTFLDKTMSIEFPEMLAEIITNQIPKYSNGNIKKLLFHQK

| Structure (SMILES) | activity change, negative = inhibition [1] [%] | activity change, negative = inhibition [2] [%] | activity, negative = inhibition [3] [%] | Potency [4] |
| --- | --- | --- | --- | --- |
| COc1ccc(C(=O)Nc2ccccc2N2CCOCC2)cc1Br | -21.1 | 9.59 | -8.26 | > 20.6 µM |
| Cc1ccc(C2/C(=C(\O)c3ccc4c(c3)OCCO4)C(=O)C(=O)N2CCCN(C)C)o1 (stereo not given) | 1.54 | -21.4 | -1.3 | > 20.6 µM |
| CCOC(=O)Cc1nnc(Nc2cccc(O)c2)c2ccccc12 | -12.7 | -6.58 | -17.1 | > 20.6 µM |
| CC(C)CC(=O)Nc1ccccc1N1CCCC1 | 8.1 | 8.79 | 0.417 | > 20.6 µM |
| Cc1ccc(C2/C(=C(/O)c3ccc(OC(C)C)cc3)C(=O)C(=O)N2CCN2CCOCC2)cc1 (stereo not given) | 0.482 | 10.1 | -12.8 | > 20.6 µM |
| CCCCC(=O)Nc1c(O)c2ccccc2[nH]c1=O | 4 | -5.18 | 1.28 | > 20.6 µM |
| N#Cc1nc(-c2ccc(F)cc2)oc1N1CCCC1 | 0.0908 | -1.86 | -3.18 | > 20.6 µM |
| CCN=C1SC(C(=O)Nc2ccc(Cl)c(Cl)c2)CC(=O)N1CC (stereo not given) | -19.4 | 10.1 | 4.81 | > 20.6 µM |
| CC(C)OC(=O)C(CC(=O)O)NCc1ccccc1 (stereo not given) | -7.38 | 10.6 | 5.04 | > 20.6 µM |
| Cc1cc(=O)n(CCC(=O)O)c2ccccc12 | 4.89 | 1.73 | 3.32 | > 20.6 µM |
| CC(C)(C)C1=Nn2c(nnc2-c2ccco2)SC1 | 2.22 | 11.1 | 8.01 | > 20.6 µM |
| Cc1ccc(-n2ncc3c(N4CCCC4)ncnc32)c(C)c1 | -15 | 22.5 | -1.13 | > 20.6 µM |
| Cc1ccc(C(=O)/C=C/Nc2ccccn2)cc1 | 11 | 23.5 | -4.63 | > 20.6 µM |
| O=c1[nH]c(-c2ccccn2)nc2ccccc12 | -2.38 | -10.6 | 13.3 | > 20.6 µM |
| c1ccc2c(c1)[nH]c1c(N3CCSCC3)ncnc12 | -11.4 | -20.2 | -18.7 | > 20.6 µM |
| O=C(c1ccc(-n2cnnn2)cc1)N1CCOCC1 | 10.3 | -0.0644 | 12.1 | > 20.6 µM |
| FC(F)(F)c1cccc(N2CCc3cn[nH]c32)c1 | -1.96 | 0.155 | -1.19 | > 20.6 µM |
| COc1cccc(Cn2c(NCC(C)C)nc3c2c(=O)n(C)c(=O)n3C)c1 | 15.5 | -1.36 | -6 | > 20.6 µM |
| N#C/C(C(=O)N1CCCCC1)=C1\Nc2ccccc2S1 | -15 | 11.9 | -10.3 | > 20.6 µM |
| CCOc1cccc(-c2nnc3sc(COc4ccccc4)nn23)c1 | -3.24 | 9.41 | -10.6 | > 20.6 µM |
| COc1ccc(-c2ncncc2-c2csc(C)n2)c(O)c1 | 2.87 | -5.52 | 0.893 | > 20.6 µM |
| CN1CCN(CCCCOc2ccc(F)cc2)CC1 | 10.9 | -9.28 | -0.445 | > 20.6 µM |
| COC(=O)c1ccc(=O)n(Cc2ccc3c(c2)OCO3)c1 | -0.911 | 6.79 | -1.86 | > 20.6 µM |
| CCCCCCCC(=O)OCC(=O)[C@@]1(O)CC[C@H]2[C@@H]3CCC4=CC(=O)CC[C@]4(C)[C@H]3[C@@H](O)C[C@@]21C | -9.61 | -28.6 | 7.91 | 0.00571 µM (active) |
| Nc1ccc2oc(-c3ccccc3Cl)nc2c1 | -0.869 | 15.3 | 2.57 | > 20.6 µM |
